Max response data for 94 compounds are collected here from PubChem BioAssay AID2314 (National Center for Advancing Translational Sciences (NCATS), 2010).

SMILES strings stand for the structures. About 37,000 (12%) of roughly 300,000 compounds were called active. The entries come from a sample that favours actives as a whole. A number with no mark means an inactive call. Rule as the data show it: active = max response mostly above about 13% (no sharp cut-off); inactive = mostly below about 14%.

This assay in a line: Cycloheximide Counterscreen for Small Molecule Inhibitors of Shiga Toxin. Also: read at 38.3 µM for the half of the compounds with a filed dose; 0% is about no effect. The conditions noted are these: cell reporter, cycloheximide protein synthesis inhibition counterscreen; stronger effect = higher value.
Regarding `CCCn1c(=N)n(CC(=O)c2ccc(Cl)c(Cl)c2)c2ccccc21`, the max response was -0.499%.
With `O=C(Nc1ccccc1Cl)Nc1cccc2cccnc12`, the max response is 31.2% (active).
The same measure for `CCc1ccc(NC(=O)c2ccc(Cn3cc([N+](=O)[O-])cn3)cc2)cc1`: 26.2% (active).
Turning to `CCc1ccc(OCC(=O)OC(C)C(=O)NC2CC2)cc1` (centres undefined), the max response was -3.17%.
Take `CC(C)(C)C1CCC(=NNC(=O)c2ccc(Br)o2)CC1` (centres undefined): the max response was 35.2% (active).
The same measure for `CC(=O)NCCc1ccc(S(=O)(=O)Nc2ccc(C)c(S(=O)(=O)N3CCOCC3)c2)cc1`: -9.24%; for `CCOC(=O)c1csc(CCNC(=O)c2oc3c(Cl)cc(C)cc3c2C)n1`: 29.8% (active).
Take `c1ccc(-c2nccc(-c3ccc(-n4cnc5ccccc54)cc3)n2)nc1`: the max response is -1.84%.
On to `COc1cc(C(=O)NCc2ccncc2)cc(Br)c1OCc1ccccc1`, for which the max response is -7.17%.
On to `Cc1cccc(NC(=O)c2ccc(COc3ccccc3[N+](=O)[O-])o2)n1`, for which the max response was 9.42%.
In the case of `CN(C)c1nc(NN)nc(Nc2ccc(F)cc2)n1`, the max response is -3.59%.
For `O=C(Nc1ccc(CSc2ccccc2)cc1)c1ccc(CN2CCOCC2)cc1` the value was -1.82%.
For the compound `Cn1c(=O)c2c(SCC(=O)NCC3CCCO3)nc(CC(C)(C)C)nc2n(C)c1=O` (centres undefined), the max response is 0.724%.
As to `CN1CCN(C(=O)COc2ccc(C(C)(C)C)cc2Br)CC1`, the max response is -0.455%.
For `O=C(CCCn1c(SCC(=O)c2ccc(F)cc2)nc2ccccc2c1=O)NCc1ccco1` the value was -0.158%.
Regarding `CC(=O)NC(Cc1c[nH]c2ccccc12)C(=O)NCCc1ccccc1` (centres undefined), the max response was -4.02%.
`COc1ccc(-c2c3c(=O)n(C)c(=O)n(C)c3cn2-c2cccc(OC)c2)cc1`: the max response was 0.846%.
For `CCc1cccc(C)c1NS(=O)(=O)c1cc(Br)cnc1N`, the max response was -7.68%.
With `CCOc1ccc(NC(=O)c2ccc(NC(=O)C3CCCO3)cc2)cc1` (centres undefined), the max response was 14.7%.
With `O=C(COC(=O)c1ccccn1)Nc1cccc2ccccc12`, the max response is -1.89%.
As for `O=C(CN1CCN(c2ccc(O)cc2)CC1)Nc1ccc(-c2ccccc2)cc1`, the max response was -0.918%.
For `O=C(Nc1cccc(-c2cccc(Cl)c2)c1)C1CCN(C2CCC2)CC1`, the max response was -5.18%.
The same measure for `O=C(CCc1ccccc1)NNC(=O)COc1ccc(Cl)cc1`: 0.663%; for `Cn1c(=O)[nH]c(=O)c2c1nc(CN1CCN(c3ccccc3F)CC1)n2CCc1ccccc1`: 2.36%.
The same measure for `O=C(O)c1ccc(NS(=O)(=O)c2ccc3c(c2)C(=O)c2cc(S(=O)(=O)Nc4ccc(C(=O)O)cc4)ccc2-3)cc1`: 12.6%; for `Cc1cc(C(=O)N/N=C/c2cc([N+](=O)[O-])cc(C)c2O)n[nH]1`: 4.92%; for `Nc1nnc2c(C(F)(F)F)nc3ccccc3n12`: -5.14%.
With `Cc1[nH]c2ccccc2c1/C=C(/C#N)C(=O)NC(C)C`, the max response was 16.8% (active).
The same measure for `CC(=O)N(c1ccc2oc(=O)sc2c1)S(=O)(=O)c1ccc(C)cc1`: -5.66%; for `Cc1ccc(-c2nnc(Nc3ccc(C(=O)N(C)C)cc3)c3ccccc23)cc1S(N)(=O)=O`: -2.16%.
The same measure for `N#Cc1c2c(c(N3CCN(CCO)CC3)n3c1nc1ccccc13)CCCC2`: -2.13%; for `CCOc1ccc(CN2CCC(n3nccc3NC(=O)C3CC3)CC2)cc1CO`: -1.74%; for `CCOc1cc(-c2cc(-c3ccc(NC(C)=O)cc3)nc(N)c2C#N)ccc1O`: -3.59%.
For `Cc1cnc(C(=O)OCc2c(C)cc(C(C)(C)C)cc2C)cn1` the value was -3.25%; for `CC(Oc1cc2oc(=O)c3c(c2cc1Cl)CCCC3)C(=O)NCc1ccncc1` (centres undefined), -1.94%.
Regarding `Cc1nc(NC(=O)C2CCCCC2)sc1C`, the max response was 40.1% (active).
For `CCC1CCCCN1C(=S)Nc1ccc(S(=O)(=O)Nc2ncccn2)cc1` (centres undefined) the value was -2.13%; for `CC(C)=CCN1CCN(Cc2cc3ccccc3[nH]2)CC1CCO` (centres undefined), -3.61%.
The same measure for `Cc1cccc(N=Nc2c(O)[nH]c3ccc(F)cc23)c1`: 49% (active); for `CCn1c(C(O)c2cc(OC)ccc2OC)nc2ccccc21` (centres undefined): 5.8%.
For `COCCNC(=S)N(CCc1c(C)[nH]c2ccc(C)cc12)Cc1cccnc1` the value was -0.385%; for `Cc1ccc2[nH]c3c(=O)n(CC(=O)NCCc4ccc(Cl)cc4)ncc3c2c1`, 4.22%; for `O=C(O)c1ccccc1-c1ccccc1C(=O)Nc1cccc2ccccc12`, -3.02%.
On to `O=S(=O)(c1ccc(Cl)s1)N1CCC2(CC1)OCCO2`, for which the max response is 2.18%.
For `Cc1cccc(N2C(=O)NC(=O)/C(=C\c3cnn(-c4ccccc4)c3)C2=O)c1` the value was 25.1% (active); for `CCOC(=O)C1=C(O)CSC1=Nc1cccc(Cl)c1`, -2.53%.
The same measure for `O=C1N/C(=C/c2cccn2-c2ccccc2)C(=O)N1c1cccc(Cl)c1`: 34.8% (active); for `O=c1[nH]c(=S)[nH]c2[nH]c(=S)[nH]c12`: -3.22%; for `Cc1cccc(C(=O)N2CCCN(C(=O)c3cccc(C)c3)CC2)c1`: -1.57%.
The same measure for `COC(=O)CNC(=O)c1cc(-c2ccncc2)nc2ccccc12`: 7.25%; for `Cc1c(C(=O)OC(C)C)sc(NC(=O)c2cccnc2)c1C#N`: 1.72%.
For the compound `Cc1cccc(N(C(=O)Cc2cccs2)C(C(=O)NCc2ccco2)c2ccncc2)c1` (centres undefined), the max response was 7.8%.
Consider `Cc1ccsc1/C=N/Nc1ccc(Cl)nn1`, for which the max response is 14% (active).
The same measure for `CCOC(=O)c1cc2c(nc1NC(=S)Nc1ccccc1)CC(C)(CC)OC2` (centres undefined): -1.51%.
The same measure for `Cc1ccc(-n2c(O)c(C=NCC3CCCO3)c(=O)[nH]c2=O)c(C)c1` (centres undefined): -0.95%; for `Cc1cc(SCC(=O)NCCN2C(=O)CSC2=O)nc2ccccc12`: 0.645%.
For `C/C(=N\NC(=O)c1cccc(N2CCCC2=O)c1)c1ccc(N)cc1` the value was 27%; for `CCOC(=O)c1nn(-c2cccc(C)c2)cc1C(=O)c1ccccc1`, 43.2% (active).
Turning to `C[C@H]1CCC(=O)N([C@H](CSc2ccccc2)Cc2ccccc2)CC1`, the max response is 6.38%.
For `Clc1ccc(-c2nc3ccccn3c2CN2CCSCC2)cc1` the value was 12.2%; for `O=C(NCCOc1ccccc1)c1ccccc1`, 68.1% (active); for `Cc1c(NC(=O)CSCc2ccccc2)cccc1C(=O)O`, 10.7%.
On to `O=c1c2c(nc3n1CCCCC3)sc1c(O)cccc12`, for which the max response was 12.7%.
For `COc1ccc(C)cc1NC(=O)NCCCCc1ccccc1` the value was 7.65%; for `O=C(N/N=C/c1ccccn1)c1ccc(S(=O)(=O)N2CCCCCC2)cc1`, 73.8% (active).
For `O=C(Oc1cccc(NC2=NS(=O)(=O)c3ccccc32)c1)c1ccncc1` the value was -1.79%; for `O=C(CSc1ncccn1)NC(=O)NCc1ccccc1`, -1.54%; for `O=C(Nc1cc(=O)[nH]c2ncnn12)c1ccccc1Cl`, -7.22%.
The same measure for `c1ccc2c(c1)C(=NC1CCCCC1)NC2=NC1CCCCC1`: -4.35%.
In the case of `COc1ccc(-n2nc(C(=O)NCC(=O)N3CCC(C(N)=O)CC3)c3ccccc3c2=O)cc1OC`, the max response was -3.96%.
For `CC(=O)c1cc2c(cc1NC(=O)Cn1nc(-c3ccc(F)cc3)ccc1=O)OCO2` the value was 0.865%; for `Cc1cc(Cl)nc(NC(=O)Nc2cccc(Cl)c2)n1`, 19.5% (active).
Turning to `Nc1nnc(SCC(=O)Nc2ccc3nc(SCC(=O)Nc4ccccc4)sc3c2)s1`, the max response was 33.9% (active).
With `Cc1cc(C)c2nc(-c3ccco3)cc(C(=O)O)c2c1`, the max response is 0.856%.
Take `N#C[C@]1(S(=O)(=O)c2ccccc2)C[C@@H]2ON=C(c3cccc(Br)c3)[C@@H]2C1`: the max response is 0.173%.
In the case of `COc1ccc(CCNS(=O)(=O)c2cc3c(cc2C)NC(=O)CO3)cc1OC`, the max response is -0.971%.
For `CC(C)(C)N(Cc1ccccc1)C(=O)COC(=O)CCc1c[nH]c2ccccc12`, the max response was -0.22%.
Regarding `CCCCNC(=O)N(O)C1N(/N=C/c2ccccc2O)C(=S)SC1(C)C` (centres undefined), the max response was 40.5% (active).
As to `O=C(NCCCc1ccccc1)c1cc(COc2c(F)cccc2F)on1`, the max response is 31.8% (active).
The same measure for `O=C(NCc1ccccc1Cl)c1csc2c1CCCCC2`: -0.0989%; for `COc1ccccc1N(CC(=O)N/N=C(\C)c1ccccc1O)S(=O)(=O)c1ccc(C)cc1`: -1.67%; for `Cc1ccc(N=Nc2c(C)[nH]n(-c3ccccc3)c2=O)cc1`: 7.15%.
For the compound `Cc1nn(CC(=O)NCC2CCCO2)c(=O)c2cc3ccccc3n12` (centres undefined), the max response is 3.06%.
Turning to `CC(C)OC(=O)c1ccc(COc2ccc3ccc(=O)oc3c2)o1`, the max response was 22.4%.
The same measure for `O=[N+]([O-])c1cccc(/C=N/Nc2ncc(Br)cn2)c1`: 29.2% (active); for `COc1ccc(CNc2nnnn2C)cc1`: -1.69%.
For `CN(C(=O)CN1C(=O)S/C(=C\c2ccccc2F)C1=O)C1CCS(=O)(=O)C1` (centres undefined) the value was 0.582%.
Take `O=C(CCCCCn1c(=S)[nH]c2cc3c(cc2c1=O)OCO3)N1CCN(c2ccc(F)cc2)CC1`: the max response was 10.7%.
Regarding `COc1ccc(-c2noc(-c3cccc(OC)c3OC)n2)cc1OC`, the max response was 36% (active).
The same measure for `CCCOC(=O)c1[nH]c2c(c1C)C(=O)CC(c1cc(OC)c(OC)c(OC)c1)C2` (centres undefined): 3.17%; for `O=S(=O)(NC1CC1)c1ccc(F)c(F)c1`: -2.05%.
For `O=C(c1ccc(Br)o1)N1CCN(CCOc2ccccc2)CC1` the value was -3.01%; for `CC(=O)c1nn(-c2cccc(Br)c2)cc1C(=O)c1cccc2ccccc12`, 4.07%; for `COc1ccc(-c2nnc(SC(C)C#N)o2)cc1` (centres undefined), 27.2%.
